# Assay results from PubChem BioAssay.
# “And” between values parts separate entries of the source, which are not always exact repeats. Identical values can stand only once. Records with an inconclusive call do not appear. Some structures have more than one record in an assay (separate samples or runs), and their calls can disagree. The list shows a part of the results. The source made the active and inactive calls.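 The calls were made as follows, unless noted: active = GFP response, as percent of the DMSO control, above the screen-wide mean plus 3 SD, about 139; inconclusive = no response measured because the compound's own fluorescence interfered; inactive = the rest.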
# Columns and labels:
# [1] = yeast TOR pathway RPL19A-GFP modulators, primary screen, cell-based, S. cerevisiae, multiplex flow cytometry (AID 1862; in the data active = percent of DMSO control GFP below about 86%;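 also: lower values mimic rapamycin by blocking the RPL19A rise seen in DMSO cells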); settings: S. cerevisiae RPL19A-GFP strain, flow cytometry fluorescence, 3 h; at 10 µM; stronger effect = lower value
# [2] = modulators of MEP2-GFP levels in yeast, primary screen, S. cerevisiae, multiplex flow cytometry (AID 1867);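 also: median GFP channel fluorescence of barcode-gated MEP2-GFP cells measured by flow cytometry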; settings: S. cerevisiae MEP2-GFP strain, 3 h, at 10 µM, stronger effect = higher value, 100% means same as DMSO wells
# [3] = modulators of CIT2-GFP expression in yeast, primary screen, S. cerevisiae, GFP fusion, multiplex flow cytometry (AID 1870;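 active = percent response above a set limit, the screen-wide mean plus 3 SD, cut at about 130% in these data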;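 also: barcoded CIT2-GFP strain pooled with four other GFP strains with rapamycin as positive control; median GFP fluorescence per well over plate mean of DMSO wells so 100% = DMSO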); settings: 3 h, at 10 µM, stronger effect = higher value
# [4] = modulators of LAP4-GFP expression in yeast, primary screen, S. cerevisiae, multiplex flow cytometry (AID 1873;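 active = GFP signal, as percent of the solvent control, above the screen mean plus 3 SD, about 149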); settings: 3 h, at 10 µM, stronger effect = higher value
# [5] = modulators of AGP1-GFP expression in yeast TOR pathway, primary screen, cell-based, multiplex flow cytometry, S. cerevisiae (AID 1887;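 active = GFP signal above the screen-wide mean plus 3 SD, that is over about 124.5% of the solvent control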;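 also: AGP1-GFP fusion strain of S. cerevisiae within a five-strain barcoded multiplex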); settings: 3 h, at 10 µM, stronger effect = higher value
# [6] = RPL19A-GFP modulators, yeast TOR pathway, confirmation, cell-based, S. cerevisiae, flow cytometry, cherry picks, mother/daughter gates (AID 2270;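 active = GFP response below 50% of the DMSO control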); settings: S. cerevisiae RPL19A-GFP strain, 3 h, at 10 µM, stronger effect = lower value, 100 = same GFP as DMSO wells
# [7] = LAP4-GFP expression modulators in yeast, confirmation, cell-based, cherry picks, flow cytometry, mother/daughter gates (AID 2271;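 active = GFP response above 150% of the DMSO control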;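 also: ratio of sample to DMSO plate mean so 100% equals DMSO level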); settings: S. cerevisiae LAP4-GFP strain, 3 h, at 10 µM, stronger effect = higher value, 100 means same as DMSO control
# [8] = modulators of MEP2-GFP levels in yeast, confirmation, S. cerevisiae, flow cytometry GFP, cherry picks (AID 2272;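 active = GFP response above 150% of the DMSO control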;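 also: ratio of well signal to plate DMSO mean so 100% equals DMSO level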); settings: S. cerevisiae MEP2-GFP strain, 3 h, at 10 µM, stronger effect = higher value
# [9] = modulators of CIT2-GFP expression in yeast, confirmation, S. cerevisiae, GFP fusion, cherry picks, mother/daughter gates (AID 2274;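 active = GFP response above 150% of the DMSO level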); settings: S. cerevisiae CIT2-GFP strain, flow cytometry, 3 h, at 10 µM, stronger effect = higher value
# [10] = inhibitors of CD8+ T cell-vesicle binding, pilot screen, LFA-1/ICAM-1 modulator project, MLPCN validation set, flow cytometry (AID 2523;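 active = response below a set limit, under 55% cells CD8-positive and vesicle-bound, and CD8 cells' 90th-percentile brightness under 279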;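 as to vesicle binding response: mean PE anti-B7-1 fluorescence of CD8+ cells relative to row control; 100% = QL9-loaded vesicles with DMSO vehicle in the same plate row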); settings: 2C mouse CD8+ T cells, at 7 µM, stronger effect = lower value; double positive events: measured here: CD8+/vesicle+ event percentage
# [11] = molecular target: Regulator of G-protein signaling 16 (Homo sapiens) (UniProt O15492); assay: modulators of RGS–Galpha-o binding, primary screen, biochemical, multiplexed beads, flow cytometry, RGS4/7/8/16/19 (AID 1504); settings: multiplexed bead flow cytometry, measured here: RGS16 interaction, at 10 µM;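 also: fluorescently labeled Galpha-o bound to GDP with aluminium fluoride binding biotinylated RGS beads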
# [12] = molecular target: Regulator of G-protein signaling 19 (Homo sapiens) (UniProt P49795); assay: as above; settings: multiplexed bead flow cytometry, measured here: RGS19 interaction, at 10 µM
# [13] = molecular target: Regulator of G-protein signaling 7 (Homo sapiens) (UniProt P49802); assay: as above; settings: multiplexed bead flow cytometry, measured here: RGS7 interaction, at 10 µM
# [14] = molecular target: Regulator of G-protein signaling 8 (Homo sapiens) (UniProt P57771); assay: as above; settings: multiplexed bead flow cytometry, measured here: RGS8 interaction, at 10 µM
# [15] = disruption of biotin probe capture by avidin, counter-screen for RGS protein interaction modulators, biochemical, flow cytometry, bead-based (AID 1783;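 active = inhibition above 50%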;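 also: median green fluorescence of gated singlet beads compared with DMSO control wells; 0% = DMSO wells and 100% = complete loss of bead fluorescence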); settings: streptavidin beads, fluorescein-biotin binding; at 10 µM, stronger effect = higher value
# [16] = molecular target: Guanine nucleotide-binding protein G(o) subunit alpha (Homo sapiens) (UniProt P09471); assay: RGS8-Galphao binding modulators, confirmation, biochemical, multiplexed bead flow cytometry, single concentration (AID 1836; in the data active = binding response below about 72% or above about 130%; inactive = in between;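 also: Galphao activated as GDP AlF4 complex before binding bead RGS8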); settings: bead-based flow cytometry RGS8-Galphao binding, fluorescence; at 10 µM; actives lie on both sides
# [17] = molecular target: Guanine nucleotide-binding protein G(o) subunit alpha (Homo sapiens) (UniProt P09471); assay: RGS7-Galphao binding modulators, confirmation, biochemical, multiplexed bead flow cytometry, single concentration (AID 1837; in the data active = response below about 75% or above about 130%; inactive = in between;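 also: fluorescent Galphao activated with GDP and aluminum fluoride binding bead-coupled RGS7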); settings: bead-based flow cytometry RGS7-Galphao binding; at 10 µM; actives lie on both sides
# [18] = molecular target: Regulator of G-protein signaling 16 (Homo sapiens) + Guanine nucleotide-binding protein G(o) subunit alpha (Homo sapiens) (UniProt O15492+P09471); assay: modulators of RGS16-Galphao protein binding, confirmation, biochemical, single concentration, multiplexed bead flow cytometry (AID 1838; in the data active = response below about 74% or above about 130%; inactive = in between;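 also: Galphao activated as the GDP aluminium fluoride complex binding bead-coupled RGS16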); settings: bead-based flow cytometry, at 10 µM, actives lie on both sides
# [19] = molecular target: Guanine nucleotide-binding protein G(o) subunit alpha (Homo sapiens) (UniProt P09471); assay: modulators of RGS4-Galphao protein binding, confirmation, biochemical, single concentration, multiplexed bead flow cytometry (AID 1840; in the data active = binding response below about 74% or above about 130%; inactive = in between); settings: at 10 µM, actives lie on both sides
# [20] = molecular target: Guanine nucleotide-binding protein G(o) subunit alpha (Homo sapiens) + Regulator of G-protein signaling 19 (Homo sapiens) (UniProt P09471+P49795); assay: regulators of RGS19-Galphao binding, confirmation, biochemical, single point, multiplexed bead flow cytometry (AID 1841; in the data active = response below about 50% or above about 160%; inactive = in between;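 also: 100% = no compound control and 0% = blank background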); settings: bead-based flow cytometry RGS19-Galphao binding; at 10 µM; actives lie on both sides
# [21] = measured here: daughter cell gate
# [22] = measured here: mother cell gate
# [23] = measured here: daughter cell gate response
# [24] = measured here: mother cell gate response
# Chain of Guanine nucleotide-binding protein G(o) subunit alpha (Homo sapiens) + Regulator of G-protein signaling 19 (Homo sapiens) (P09471 whole entry, looked up): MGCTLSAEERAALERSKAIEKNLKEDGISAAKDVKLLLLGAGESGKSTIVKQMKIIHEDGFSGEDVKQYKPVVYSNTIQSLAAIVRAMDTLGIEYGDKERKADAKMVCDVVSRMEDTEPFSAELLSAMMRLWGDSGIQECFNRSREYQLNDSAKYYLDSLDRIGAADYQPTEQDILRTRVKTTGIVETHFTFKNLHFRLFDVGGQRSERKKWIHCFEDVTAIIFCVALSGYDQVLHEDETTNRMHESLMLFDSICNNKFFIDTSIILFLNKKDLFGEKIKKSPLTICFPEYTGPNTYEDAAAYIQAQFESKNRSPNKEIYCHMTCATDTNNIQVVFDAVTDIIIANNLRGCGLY
# Chain of Guanine nucleotide-binding protein G(o) subunit alpha (Homo sapiens) + Regulator of G-protein signaling 19 (Homo sapiens) (P49795 whole entry, looked up): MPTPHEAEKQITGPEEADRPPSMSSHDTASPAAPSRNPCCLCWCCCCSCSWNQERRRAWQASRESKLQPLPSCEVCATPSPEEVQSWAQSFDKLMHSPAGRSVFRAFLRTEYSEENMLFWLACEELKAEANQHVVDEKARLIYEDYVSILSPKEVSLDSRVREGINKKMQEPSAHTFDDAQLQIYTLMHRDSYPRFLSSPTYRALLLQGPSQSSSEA
# Chain of Guanine nucleotide-binding protein G(o) subunit alpha (Homo sapiens) (P09471 whole entry, looked up): as the sequence (P09471 whole entry, looked up) above
# Chain of Regulator of G-protein signaling 16 (Homo sapiens) + Guanine nucleotide-binding protein G(o) subunit alpha (Homo sapiens) (O15492 whole entry, looked up): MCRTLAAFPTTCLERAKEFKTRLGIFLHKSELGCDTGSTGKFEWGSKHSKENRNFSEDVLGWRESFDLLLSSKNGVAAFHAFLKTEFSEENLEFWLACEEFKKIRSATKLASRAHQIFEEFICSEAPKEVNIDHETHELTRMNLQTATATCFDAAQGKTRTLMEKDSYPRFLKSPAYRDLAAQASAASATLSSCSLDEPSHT
# Chain of Regulator of G-protein signaling 16 (Homo sapiens) + Guanine nucleotide-binding protein G(o) subunit alpha (Homo sapiens) (P09471 whole entry, looked up): as the sequence (P09471 whole entry, looked up) above
compound,measurement,setting,value
CC(=O)OCC(=O)[C@H]1CC[C@H]2[C@@H]3CCC4=CC(=O)CC[C@]4(C)[C@H]3CC[C@]12C,percent of DMSO control GFP,[1],89.1% (inactive)
same,GFP response vs DMSO,[2],103% (inactive)
same,percent response of DMSO control,[3],108% (inactive)
same,GFP response vs DMSO,[4],73.2% (inactive)
same,"GFP response, % of DMSO",[5],86.3% (inactive)
same,GFP response vs DMSO,[6],95.8% (inactive)
same,GFP response vs DMSO,[6]; [21],96.7%
same,GFP response vs DMSO,[6]; [22],96.5%
same,GFP response relative to DMSO,[7],103% (inactive)
same,GFP response relative to DMSO,[7]; [23],99.3%
same,GFP response relative to DMSO,[7]; [24],106%
same,GFP response vs DMSO,[8],97.5% (inactive)
same,"GFP response, % of DMSO",[9],97.8% (inactive)
same,"GFP response, % of DMSO",[9]; [21],98.3%
same,"GFP response, % of DMSO",[9]; [22],99.1%
same,double positive events,[10],52.1%
same,vesicle binding response,[10],113% (inactive)
C=CCn1c(=NC(=O)c2cccs2)sc2cc(NC(C)=O)ccc21,RGS16–Galpha-o binding response,[11],152%
same,RGS19–Galpha-o binding response,[12],58.7%
same,RGS7–Galpha-o binding response,[13],152%
same,RGS8–Galpha-o binding response,[14],136%
same,inhibition,[15],-1.6% (inactive)
same,binding response (% of control),[16],103% (inactive)
same,response (percent of control binding),[17],107% (inactive)
same,response (% of control binding),[18],103% (inactive)
same,binding response (% of control),[19],102% (inactive)
same,response (percent of control binding),[20],109% (inactive)
CCCOc1ccc(Cc2c(Cl)nc(SC)nc2NC)cc1,inhibition,[15],-0.2% (inactive)
same,binding response (% of control),[16],102% (inactive)
same,response (percent of control binding),[17],94.9% (inactive)
same,response (% of control binding),[18],99.9% (inactive)
same,binding response (% of control),[19],101% (inactive)
same,response (percent of control binding),[20],67.1% (inactive)
COc1cccc(/C=C/C(=O)c2c(O)cc(C)oc2=O)c1O,percent of DMSO control GFP,[1],104% (inactive)
same,GFP response vs DMSO,[2],108% (inactive)
same,percent response of DMSO control,[3],82.5% (inactive)
same,GFP response vs DMSO,[4],184% (active)
same,"GFP response, % of DMSO",[5],91.1% (inactive)
same,GFP response vs DMSO,[6],101% (inactive)
same,GFP response vs DMSO,[6]; [21],104%
same,GFP response vs DMSO,[6]; [22],99.7%
same,GFP response relative to DMSO,[7],165% (active)
same,GFP response relative to DMSO,[7]; [23],155%
same,GFP response relative to DMSO,[7]; [24],175%
same,GFP response vs DMSO,[8],107% (inactive)
same,"GFP response, % of DMSO",[9],91.2% (inactive)
same,"GFP response, % of DMSO",[9]; [21],99.1%
same,"GFP response, % of DMSO",[9]; [22],90.2%
same,double positive events,[10],62.2%
same,vesicle binding response,[10],259% (inactive)
COc1ccccc1-n1c(-c2cc(-c3ccco3)[nH]n2)n[nH]c1=S,RGS16–Galpha-o binding response,[11],-1.14%
same,RGS19–Galpha-o binding response,[12],531%
same,RGS7–Galpha-o binding response,[13],-527%
same,RGS8–Galpha-o binding response,[14],6.3%
same,inhibition,[15],0.5% (inactive)
same,binding response (% of control),[16],83.6% (inactive)
same,response (percent of control binding),[17],99.5% (inactive)
same,response (% of control binding),[18],82.6% (inactive)
same,binding response (% of control),[19],98.3% (inactive)
same,response (percent of control binding),[20],68.6% (inactive)
O=C(Nc1ccccc1)OCc1cc(-c2ccc(Cl)cc2)on1,inhibition,[15],2.5% (inactive)
same,binding response (% of control),[16],107% (inactive)
same,response (percent of control binding),[17],88.4% (inactive)
same,response (% of control binding),[18],107% (inactive)
same,binding response (% of control),[19],93.7% (inactive)
same,response (percent of control binding),[20],55.4% (inactive)
C[n+]1ccccc1/C=N/O,percent of DMSO control GFP,[1],99.2% (inactive) and 98.9% (inactive)
same,GFP response vs DMSO,[2],143% (active) and 101% (inactive)
same,percent response of DMSO control,[3],101% (inactive) and 95.5% (inactive)
same,GFP response vs DMSO,[4],90.2% (inactive) and 97% (inactive)
same,"GFP response, % of DMSO",[5],98.2% (inactive) and 98.3% (inactive)
same,GFP response vs DMSO,[6],99% (inactive)
same,GFP response vs DMSO,[6]; [21],99.5%
same,GFP response vs DMSO,[6]; [22],99.6%
same,GFP response relative to DMSO,[7],98.7% (inactive)
same,GFP response relative to DMSO,[7]; [23],100%
same,GFP response relative to DMSO,[7]; [24],101%
same,GFP response vs DMSO,[8],100% (inactive)
same,"GFP response, % of DMSO",[9],111% (inactive)
same,"GFP response, % of DMSO",[9]; [21],108%
same,"GFP response, % of DMSO",[9]; [22],112%
same,double positive events,[10],60.5% and 64%
same,vesicle binding response,[10],142% (inactive) and 180% (inactive)
